# Laboratory results reported in PubChem BioAssay (NCI).
# Compounds without any hit were thinned out: in the full panel of roughly 83,000, 20% have a hit.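 Cells were grown in 96-well plates and exposed to the test compound at a single concentration for 48 hours; results are reported as percent growth, with values below 10 considered active.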 Values without a mark were called inactive. Active and inactive are the calls of the source.
# Tested on: HS 578T breast
# Experiment: NCI-60 one-dose screen, 48 h (100 = growth as untreated, 0 = no growth, -100 = all killed)
# Details: 10 µM unless noted
# Description: Growth inhibition of the HS 578T human tumor cell line is measured as a screen for anti-cancer activity. Cells are grown in 96 well plates and exposed to the test compound for 48 hours. Compounds are tested at a single concentration, which is 10^-5 M for most compounds. The reported endpoint is percent growth (GI% or GIPRCNT), where numbers from 0 - 100% represent growth inhibition, and numbers from -100% - 0 represent cell death. For example, a value of 40 represents 60% growth inhibition. A value of 0 means no net growth occurred over the course of the experiment. A value of -40 indicates 40% of cells at the beginning of the experiment died by the end of the experiment. A value of -100 means all cells are dead at the end of the experiment.
# NCI-60 Human Tumor Cell Lines Screen was performed using the standard one-dose NCI protocol, which is described in more detail at https://dtp.cancer.gov/discovery_development/nci-60/default.htm.
# Compounds with GIPRCNT values below 10 were considered active. Activity score was based on GIPRCNT using the following formula: […]
# Score is 0 for GIPRCNT values of 100 or above, 50 for GIPRCNT values of 0, and 100 for GIPRCNT values of -100.
row,Compound,growth
1,FC(F)(F)c1cc(CNc2ncc(Br)c(Cl)n2)cc(C(F)(F)F)c1,99.4%
2,CCC(C)Oc1cc(/C=N/NC(=O)c2cnn3c2NC(c2ccccc2)C3)ccc1OC (stereo not given),-15.1% (active)
3,Cn1cc(C(=O)NCCC(=N)N)cc1NC(=O)CN=C(N)N,92.4%
4,O=C1c2ccccc2-c2cn(Cc3ccccc3)c3cccc(c23)C1c1cccnc1 (stereo not given),78.1%
5,Cc1ccc(S(=O)(=O)N2CCc3ccc(O)c4c3C2Cc2cc(Cl)ccc2-4)cc1 (stereo not given),62.8%
6,COc1cc(/C=C2\C(=O)N(c3c(Cl)cccc3Cl)c3ccccc32)cc(OC)c1O,39.8%
7,Nc1ccccc1-c1n[nH]c(=O)[nH]c1=O,92.7%
8,N#Cc1c(O)c2c(c(O)c1C#N)C(=O)c1ccccc1C2=O,70.1%
9,Cc1ccc(C2SCC(=O)N2NC(=O)c2[nH]c3ccc(F)cc3c2-c2ccccc2)cc1 (stereo not given),95.3%
10,COc1ccc(Cn2c(Br)c3c(c2-c2cc(OC)c(OC)c(OC)c2)CCc2sc(N)nc2-3)cc1,8.13% (active)
11,Cc1ccccc1-n1nnc(C(=O)Nc2ccc(-c3ccccc3)cn2)c1C,90% [50 µM]
12,Cc1ccc(N(CSc2ccc(Cl)cc2)CSc2ccc(Cl)cc2)cc1,45%
13,COc1ccc(/C=C2\CN(Cc3cn(CCCNc4ccnc5cc(Cl)ccc45)nn3)C/C(=C\c3ccc(OC)cc3)C2=O)cc1,81.5%
14,COc1ccc(/C=N/OCC(O)CN2CCC(O)CC2)cc1OC1CCCC1 (stereo not given),108%
15,CCN(c1ccc(C(=O)N2CCN(c3ccccc3)CC2)cc1)S(C)(=O)=O,105%
16,O=c1nc(NO)[nH]c(=O)n1Cc1ccc(F)cc1,112%
17,CCCCC(CCCC)(S(=O)(=O)CC)S(=O)(=O)CC,104%
18,Cc1cc(=O)c2c(C)ccc(C)c2[nH]1,108%
19,c1ccc(-c2n(Cc3ccc4ccccc4n3)c3ccccc3[n+]2Cc2ccc3ccccc3n2)cc1,2.04% (active)
20,Cc1ccc2nc(NC(=O)CSC(=S)N3CCN(Cc4ccccc4)CC3)sc2c1,-0.695% (active)

row,Compound,growth
1,COc1ccc(/C=N/NC(=O)c2cnn(CC(O)Cc3ccccc3)c2N)cc1OC1CCCC1 (stereo not given),79%
2,NC(=O)c1cc(I)ccc1NC(=O)COc1ccc(Cl)cc1Cl,106%
3,COc1ncnc2c1ncn2C/C(Br)=C(\Br)CCl,23.5%
4,Cn1c2c(cc(S(=O)(=O)c3ccccc3)c1=O)CCc1c-2cnn1-c1cccc(Cl)c1,92%
5,CC1CCCCN1S(=O)(=O)c1ccc(CN=C=S)cc1 (stereo not given),59.4%
6,CCCCCCCC/C=C\CCCCCCCCOc1cccc(CC(=O)NCC[N+](C)(C)C)c1,78.4%
7,O=C(Nc1ccccc1)Oc1cccc2cccnc12,116%
8,FCOC(C(F)(F)F)C(F)(F)F,107%
9,COc1ccccc1/C=C/C(=O)/C=C/c1ccccc1O,-40.9% (active)
10,O=C1/C(=C/c2ccc(Oc3ccccc3)cc2)N=C(c2ccccc2)N1CCc1cccs1,58.7%
11,O=c1[nH]c(-c2ccccn2)nc2sc3c(c12)CCCCCC3,69.9%
12,O=C(O)CCN1CCN(c2cccc(Cl)c2)CC1,105%
13,CCOC(=O)c1c(Cl)c2c(n1Cc1ccc(OC)cc1)-c1oncc1CCC2,67.4%
14,O=C(c1cnn2c1NC(c1ccc(F)cc1)C2)N1CCCCC1 (stereo not given),99.8%
15,CC1=C(C/C=C(\C)CCC[C@H](C)CCC[C@H](C)CCCC(C)C)C(=O)c2ccccc2C1=O,105%
16,CCN1CCN(C(=S)SCC(=O)Nc2nc3ccc(OC)cc3s2)CC1,106%
17,Cc1nn(-c2ccccc2)c2nc3nc4c(c(N)c3c(-c3ccc(Cl)cc3)c12)CCC4,99.5%
18,Clc1ccccc1Nc1ccc2nnc(-c3ccncc3)n2n1,99.6%
19,COc1cc(CNCCCN2C(=O)c3ccc4c5c(ccc(c35)C2=O)C(=O)N(CCCNCc2cc(OC)c(OC)c(OC)c2)C4=O)cc(OC)c1OC,-34.1% (active)
20,O=C1C(Cl)=C(NCCCN2CCOCC2)C(=O)c2ccccc21,99.7%
